Experimental data: PubChem BioAssay
Active and inactive are the calls of the source.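 The calls were made as follows, unless noted: active = inhibition above 20% together with a positive visual image hit; inconclusive = visual image hit but inhibition not above 20%; inactive = no visual image hit.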

Experiments:
[1] = inhibitors of TNFa-induced NFkB p65 translocation, primary screen, imaging, HUVEC, MLSMR starter and 10KST1 sets (AID 438); details: HUVEC TNFa-induced p65 nuclear translocation; cell count: measured here: nuclei count (cytotoxicity indicator), at 2.08 µM; inhibition: at 2 µM, stronger effect = higher value, 0% TNFa-plus-vehicle, 100% no-TNFa wells;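 also: compound added about 3h40 before a 20 min TNFalpha stimulation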;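 as to inhibition: signal is the nuclear over cytoplasmic p65 intensity ratio per well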
[2] = reduction of polyQ htt aggregates in cells – imaging, exon1htt(103Q)mCFP cells, high-content imaging, primary screen (AID 483;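 active = visual image review flags a hit and inhibition of aggregation exceeds 20%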;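 also: compound exposure lasted 3 days before fixation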;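 as to nuclei count: percent of the per-plate median nuclei count of sample wells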); details: exon1htt(103Q)mCFP cell line, aggregate imaging, at 2 µM; inhibition of aggregation: stronger effect = higher value; nuclei count: measured here: cell count, toxicity
[3] = endothelial E-selectin expression blockers – imaging, HUVEC, immunofluorescence, MLSMR starter and 10KST1 sets, primary screen (AID 487;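 active = visually confirmed hit in the image check and inhibition above 20%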;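 as to inhibition: signal is fraction of cell area covered by stained E-selectin grains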;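 as to nuclei count: 100% = median nuclei count of all wells on the same plate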); details: HUVEC TNFalpha-induced E-selectin immunofluorescence imaging, at 2 µM; inhibition: stronger effect = higher value; nuclei count: measured here: cell number, toxicity
[4] = target: Voltage-gated potassium channel subunit beta-2 (Rattus norvegicus) (UniProt P62483); assay: inhibitors of rat Kvbeta2 reductase activity – biochemical, NADPH fluorescence, primary screen (AID 622;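 active = fluorescence slope higher than the sample average by over 3 SD, cut at about -0.22 in these data, passing the limit was not always enough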;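 also: slope of raw intensity against log time taken from 70 to 1610 s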); details: recombinant KvBeta, 4-cyanobenzaldehyde reduction, at 10 µM, stronger effect = higher value
[5] = target: Voltage-gated potassium channel subunit beta-2 (Rattus norvegicus) (UniProt P62483); assay: enhancers of rat Kvbeta2 NADPH turnover – biochemical, NADPH fluorescence, primary screen (AID 623;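 active = NADPH fluorescence slope more negative than the mean of all samples by about 3 SD, 99.7% confidence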;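 also: fluorescence intensity change per second fitted from 20 to 320 s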); details: Recombinant KvBeta, NADPH fluorescence decrease slope, 10 min; at 10 µM; stronger effect = lower value
[6] = target: Alpha-2C adrenergic receptor (Homo sapiens) (UniProt P18825); assay: compounds altering alpha2C-coupled GIRK flux – cell-based, HEK293 alpha2C/GIRK1/2, thallium flux, primary screen (AID 624;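 active = fluorescence slope after compound addition differing from the mean of all screened samples at 99.7% confidence, in either direction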;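 also: slope of fluorescence ratio to pre-addition baseline per second over 15 to 24 s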); details: thallium flux BTC fluorescence, at 10 µM, actives lie on both sides
[7] = blockers of RIG-like receptor reporter activation – cell-based, Sendai virus stimulus, luciferase, 10K MLSCN set, TLR/RLR signaling modifier project, primary screen (AID 602276;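 active = inhibition at or above 50% at 10 µM; inactive = inhibition below 50%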;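 also: firefly luciferase from ISG56 promoter only with Renilla not read in this screen; 0% = Sendai virus plus DMSO and 100% = medium plus DMSO without virus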); details: HEK293 RL24 IRF3 luciferase reporter, at 10 µM, stronger effect = higher value
[8] = TLR3 IRF3 reporter activation blockers – cell-based, poly I:C stimulus, luciferase, 10K MLSCN set, primary screen (AID 602277;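 active = inhibition of the reporter signal at or above 50%; inactive = inhibition below 50%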); details: HEK293-TLR3 RL24 IRF3 luciferase reporter, at 10 µM, stronger effect = higher value

Sequence of Voltage-gated potassium channel subunit beta-2 (Rattus norvegicus) (P62483 whole entry, looked up): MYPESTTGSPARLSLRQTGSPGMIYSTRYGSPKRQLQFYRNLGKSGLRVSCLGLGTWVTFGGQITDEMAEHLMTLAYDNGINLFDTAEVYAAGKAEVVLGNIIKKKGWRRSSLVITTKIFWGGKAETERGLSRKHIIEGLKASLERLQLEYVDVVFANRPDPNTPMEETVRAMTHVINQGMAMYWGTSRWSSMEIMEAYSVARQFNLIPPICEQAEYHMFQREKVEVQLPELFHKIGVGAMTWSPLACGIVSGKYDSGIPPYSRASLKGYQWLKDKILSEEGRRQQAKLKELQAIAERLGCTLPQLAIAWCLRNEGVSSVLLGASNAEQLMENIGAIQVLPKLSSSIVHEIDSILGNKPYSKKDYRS
Sequence of Alpha-2C adrenergic receptor (Homo sapiens) (P18825 whole entry, looked up): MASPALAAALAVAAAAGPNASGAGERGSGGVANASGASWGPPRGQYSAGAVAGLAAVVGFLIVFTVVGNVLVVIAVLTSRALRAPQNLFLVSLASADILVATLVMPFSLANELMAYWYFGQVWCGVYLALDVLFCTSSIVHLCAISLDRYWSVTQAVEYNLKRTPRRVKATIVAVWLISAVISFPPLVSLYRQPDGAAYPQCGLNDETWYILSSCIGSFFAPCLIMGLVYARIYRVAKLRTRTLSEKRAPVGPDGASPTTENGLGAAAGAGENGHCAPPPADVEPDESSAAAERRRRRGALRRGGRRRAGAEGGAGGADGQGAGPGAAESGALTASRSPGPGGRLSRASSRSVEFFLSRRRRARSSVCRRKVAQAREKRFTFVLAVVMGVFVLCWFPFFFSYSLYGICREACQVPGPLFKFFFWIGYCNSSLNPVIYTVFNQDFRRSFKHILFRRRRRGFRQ

Row | Structure (SMILES) | cell count [1] | inhibition [1] | inhibition of aggregation [2] | nuclei count [2] [%] | inhibition [3] | nuclei count [3] [%] | fluorescence slope [4] | NADPH fluorescence slope [5] | slope [6] | inhibition [7] | inhibition [8]
1 | CS(=O)(=O)NCc1ccc(C(=O)NCc2ccccc2)cc1 | 640 | 3.3% (inactive) | 0% (inactive) | 104 | -19.7% (inactive) | 109 | -0.415 (inactive) | -3.9e-05 (inactive) | 0.003 (inactive) | -0.454% (inactive) | 5.61% (inactive)
2 | Cn1c(C(=O)NCCC2=CCCCC2)cc2c(=O)n3ccccc3nc21 | 261 | 31.6% (active) | 5.6% (inactive) | 92.2 | 46.7% (inactive) | 71.3 | -0.128 (active) | 1.2e-05 (inactive) | 0.00542 (inactive) | -27.5% (inactive) | -62% (inactive)
3 | CC(C)CCNC(=O)C(c1ccco1)N(CC1CCCO1)C(=O)Cn1nnc2ccccc21 (stereo not drawn) | 393 | 10.3% (inactive) | 5.4% (inactive) | 104 | -72.5% (inactive) | 103 | -0.612 (inactive) | -4.6e-05 (inactive) | 0.00382 (inactive) | 8.01% (inactive) | 16.4% (inactive)
4 | COC(=O)C1=C(N)OC2=C(C(=O)CCC2)C1c1cccs1 (stereo not drawn) | 491 | 3.2% (inactive) | 27.3% (inactive) | 52 | 44.1% (inactive) | 103 | -0.49 (inactive) | -3.8e-05 (inactive) | 0.00743 (inactive) | 2.58% (inactive) | 21.7% (inactive)
5 | CCOC(=O)c1ccc(NC(=O)CSc2nnc(COc3ccccc3)n2C)cc1 | 393 | 2.5% (inactive) | -6.7% (inactive) | 97.5 | -25.8% (inactive) | 122 | -0.455 (inactive) | -5e-05 (inactive) | 0.00289 (inactive) | -1.67% (inactive) | 29% (inactive)
6 | CC(NC(=O)c1ccco1)c1ccc2c(c1)OCCO2 (stereo not drawn) | 418 | 9.3% (inactive) | 10% (inactive) | 89.2 | -95% (inactive) | 105 | -0.431 (inactive) | -2.6e-05 (inactive) | 0.00638 (inactive) | 9.46% (inactive) | 15.1% (inactive)
7 | COC(=O)Cn1c(CCS(=O)(=O)c2ccc(C)cc2)nc2ccccc21 | 503 | -41.8% (inactive) | 6.7% (inactive) | 57.3 | -69.5% (inactive) | 105 | -0.498 (inactive) | -2.9e-05 (inactive) | 0.00565 (inactive) | 17.1% (inactive) | 28.4% (inactive)
8 | O=C(CCn1c(=O)oc2ccccc21)NCCN1CCOCC1 | 653 | -15.1% (inactive) | 2.6% (inactive) | 110 | -9.1% (inactive) | 99.8 | -0.58 (inactive) | -5.4e-05 (inactive) | 0.00667 (inactive) | -16.3% (inactive) | -13% (inactive)
9 | c1ccc(CCc2nc(-c3cccnc3)no2)cc1 | 647 | 3.1% (inactive) | 5% (inactive) | 93 | -102% (inactive) | 132 | -0.636 (inactive) | 1.1e-05 (inactive) | 0.00345 (inactive) | -30.7% (inactive) | -90.7% (inactive)
10 | CN1C(=S)SC(C)(NO)C1(C)C (stereo not drawn) | 446 | 6.5% (inactive) | 7.3% (inactive) | 78.4 | 2.9% (inactive) | 107 | -0.479 (inactive) | -0.000139 (active) | 0.00444 (inactive) | 15.4% (inactive) | 16% (inactive)
11 | CCOC(=O)N1CCC(NC(=O)Cc2ccc(-n3c(=O)[nH]c4ccccc4c3=O)cc2)CC1 | 753 | -5.8% (inactive) | -8.3% (inactive) | 112 | -35.8% (inactive) | 115 | -0.527 (inactive) | -1.5e-05 (inactive) | 0.00585 (inactive) | 0.617% (inactive) | -10.4% (inactive)
12 | CCOC(=O)CSc1nc2ccccc2n1CC(=O)N1CCN(c2ccccc2)CC1 | 436 | 14.9% (inactive) | 7.6% (inactive) | 98 | 50.8% (inactive) | 99.5 | -0.569 (inactive) | 2.2e-05 (inactive) | 0.00504 (inactive) | -4.03% (inactive) | 1.41% (inactive)
13 | CC(=O)C1=C(C)OC(N)=C(C#N)C1c1ccncc1 (stereo not drawn) | 322 | 3.7% (inactive) | -14.4% (inactive) | 97.8 | 39.3% (inactive) | 112 | -0.616 (inactive) | -5.3e-05 (inactive) | 0.004 (inactive) | 12.5% (inactive) | 16.8% (inactive)
14 | CC1Cc2ccccc2N1C(=O)c1cccnc1 (stereo not drawn) | 254 | -1% (inactive) | -30.3% (inactive) | 106 | -64.3% (inactive) | 103 | -0.422 (inactive) | -8.5e-05 (inactive) | 0.00616 (inactive) | 14.1% (inactive) | 25.5% (inactive)
15 | COc1ccc(S(=O)(=O)NCc2ccc3c(c2)OCO3)cc1C(=O)O | 379 | -4.7% (inactive) | -1.8% (inactive) | 120 | -41.3% (inactive) | 107 | -0.324 (inactive) | -8.9e-06 (inactive) | 0.00676 (inactive) | 9.22% (inactive) | 20.8% (inactive)
16 | CCCOC(=O)/C(C(N)=NCc1ccccc1)=C(\O)OCCC | 488 | 4.4% (inactive) | -27.7% (inactive) | 110 | -8.5% (inactive) | 127 | -0.406 (inactive) | 0.00015 (inactive) | 0.00562 (inactive) | -11.7% (inactive) | -11.9% (inactive)
17 | COc1ccc(S(=O)(=O)NCC(=O)N(CC(=O)NCC2CCCO2)c2ccccc2C)cc1 (stereo not drawn) | 251 | 2.2% (inactive) | -8.4% (inactive) | 106 | -22.6% (inactive) | 96.9 | -0.399 (inactive) | -6.5e-06 (inactive) | 0.00632 (inactive) | 19.2% (inactive) | 18.4% (inactive)
18 | CCN(CCNC(=O)C1CCN(S(=O)(=O)c2cccc3cccnc23)CC1)c1ccccc1 | 614 | 5.8% (inactive) | -11% (inactive) | 112 | 2.5% (inactive) | 108 | -0.569 (inactive) | 2.5e-05 (inactive) | 0.00561 (inactive) | 11.9% (inactive) | 12.7% (inactive)
19 | CCCCOc1ccccc1NC(=O)c1ccco1 | 334 | 11% (inactive) | -21.3% (inactive) | 91.7 | -54.6% (inactive) | 122 | -0.517 (inactive) | -4.6e-05 (inactive) | 0.00466 (inactive) | 18.5% (inactive) | 18.5% (inactive)
20 | CCOC(=O)c1sc(NC(=O)COC(=O)Cn2cnc3ccccc32)c(C(=O)OCC)c1C | 398 | 4.3% (inactive) | 2.6% (inactive) | 90.6 | -109% (inactive) | 115 | -0.613 (inactive) | -3e-05 (inactive) | 0.00913 (inactive) | 13.7% (inactive) | -7.45% (inactive)
21 | O=C(CC1(O)C(=O)Nc2ccccc21)c1ccc2c(c1)OCO2 (stereo not drawn) | 484 | 4.5% (inactive) | -8.1% (inactive) | 102 | -22.5% (inactive) | 110 | -0.384 (inactive) | 2.8e-06 (inactive) | 0.00339 (inactive) | 10.1% (inactive) | 35.2% (inactive)
22 | Cc1sc2ncnc(SCC(=O)N3CCCC3)c2c1C | 369 | 3.5% (inactive) | -6.6% (inactive) | 112 | -32.3% (inactive) | 108 | -0.433 (inactive) | -0.000107 (inactive) | 0.00701 (inactive) | 8.17% (inactive) | 6.41% (inactive)
23 | CCCSc1nnc2nc3c(nn12)c1ccccc1n3C | 572 | 4.4% (inactive) | -6.3% (inactive) | 109 | 5.3% (inactive) | 107 | -0.519 (inactive) | -6.9e-05 (inactive) | 0.0026 (inactive) | 5.91% (inactive) | 27.8% (inactive)
24 | CCc1ccc(C(=O)NC2CCCCC2)s1 | 355 | -1.2% (inactive) | 0.6% (inactive) | 98.5 | 11.7% (inactive) | 104 | -0.523 (inactive) | -4.3e-05 (inactive) | 0.00428 (inactive) | -41.5% (inactive) | -96.5% (inactive)
25 | Nn1c(SCC(=O)Nc2ccc(S(=O)(=O)N3CCCC3)cc2)nnc1C(F)(F)F | 704 | -3.3% (inactive) | -7% (inactive) | 104 | -33.2% (inactive) | 128 | -0.504 (inactive) | -6.5e-05 (inactive) | 0.00607 (inactive) | 9.87% (inactive) | 12.8% (inactive)
26 | CCOC(=O)CSc1nn(C)c(=S)s1 | 723 | 0.6% (inactive) | -4.4% (inactive) | 108 | -19.1% (inactive) | 104 | -0.573 (inactive) | -1.7e-05 (inactive) | 0.00733 (inactive) | 3.99% (inactive) | 21.1% (inactive)
27 | O=C(c1ccccc1)N1CCN(CC2CC=CCC2)CC1 (stereo not drawn) | 391 | -9.9% (inactive) | 21.1% (inactive) | 91 | -93.3% (inactive) | 69.8 | -0.304 (inactive) | 2.3e-05 (inactive) | 0.00325 (inactive) | 6.11% (inactive) | 19.5% (inactive)
28 | CC(=O)NC1CC2CCCC(C1)N2CC(=O)Nc1ccccc1 (stereo not drawn) | 302 | 9.6% (inactive) | 3.9% (inactive) | 89.5 | 26.1% (inactive) | 93.9 | -0.565 (inactive) | -2.4e-05 (inactive) | 0.00646 (inactive) | -13.6% (inactive) | -5.22% (inactive)
